# Experimental data taken from the supplement of paper PMC6555819.
# Tests used:
# Test in all cases: PBM binding z-score (relative to random genomic background probes); higher = stronger binding; sequences stand for … in GC…GCGATTGACAGCGTAGAATGAAGG
# [1] = test system: RARb homodimer (NR concentration 270 nM)
# Summary of the method: (§1)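 Regression normalization was applied to scanned fluorescence from custom Agilent 4×180K protein-binding microarrays. Before scanning, arrays were incubated 1 h with ligand-free nuclear receptor dimers, and binding was detected with antibodies against each partner (one per run). Binding z-scores use the random background probes as reference.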
# [2] = test system: RARg:RXRa (NR concentration 270 nM, RXRa partner concentration 90 nM)
# Summary of the method: as §1
# [3] = test system: RARg homodimer (NR concentration 270 nM)
# Summary of the method: as §1
# [4] = test system: RXRa DBDmut IVT, anti-RXR (DBD mutation: RXRa K156A/R161A, NR concentration 90 nM)
# Summary of the method: as §1
# [5] = test system: RXRa homodimer (NR concentration 180 nM)
# Summary of the method: as §1
# [6] = test system: THRa:RXRa (NR concentration 90 nM, RXRa partner concentration 90 nM)
# Summary of the method: as §1
# [7] = test system: THRa homodimer (NR concentration 90 nM)
# Summary of the method: as §1
# [8] = test system: VDR homodimer (NR concentration 270 nM)
# Summary of the method: as §1
Sequence,PBM binding z-score [1],PBM binding z-score [2],PBM binding z-score [3],PBM binding z-score [4],PBM binding z-score [5],PBM binding z-score [6],PBM binding z-score [7],PBM binding z-score [8]
GCAGACAGGTGAAAAGCAGGTAACTCAGGGTGGC,0.095,0.178,-0.088,-0.616,0.348,1.28,-0.428,-0.329
CCAGACAGGTGAGAAGCTAACTCAGCCTCGATTA,0.0853,-0.181,0.0316,-0.135,0.129,0.183,-0.194,-0.0982
ATCGCTAGGTAAAGATAGTTCAGTGAATGCAAAT,0.559,0.136,0.387,-0.61,-0.287,0.234,-0.407,-0.0178
GCTCAGAGGACAAGGTCAGAGCTTTGTCCGTAGA,3.68,3.51,4.41,1.18,2.64,3.08,1.34,0.78
ACTTGCAGGCCAAGTTTGGGTCACTCAAACAAAG,2.46,2.6,1.88,0.31,1.01,2.53,1.22,0.527
CAAACTCGGTCAAAGGTCAAAGTCGAGCCAACCA,5.08,8.4,6.7,2.48,9.27,4.33,1.31,3.31
TCATATAGGTCAAGGTGAAAGTCGAACGATATGA,3.84,5.31,5.43,1.56,5.05,3.47,1.36,0.356
CCTACTAGGCCAAAAAGGTCATTGATGCCGATAA,4.74,4.81,4.61,1.38,4.95,3.35,0.809,2.99
CCTACTGGCCCAAGGTCATTGATCAGTCAAAGCA,3.58,3.48,2.65,1.58,3.16,3.57,2.81,2.79
CGTACAGGGTCAGCTAGGCCAGAGTAGGGACGGC,3.07,4.55,4.77,1.93,4.1,3.05,0.562,1.14
TTACCAAGGTGATAGGTCGTTGATGCACGCCTTG,0.852,0.727,0.286,-0.12,1.51,1.25,0.482,0.256
CGAACTAGGTCATCCAGGACAGTGACTACATTGA,3.11,4.13,4.54,2.28,2.93,3.77,2.2,1.69
TCTAGTTGGTCACCGAGGTCACACACGACGGGTA,4.5,4.8,4.64,1.4,5.06,4.2,4.2,3.89
CCTTACGGGTCACTGACAGGTTATAGAATTTGGA,3.22,5.81,4.95,1.92,5.1,3.02,0.45,0.936
CCTTACGGGTCACGAGGTTAAAGCACGACGAGCG,3.99,6.28,5.56,2.06,6.97,3.82,0.843,2.06
CGTCCAAGGTCATAGGAGGTCAGTGAAGACAGAT,5.19,6.63,7.12,3.93,6.4,5.42,3.01,4.13
CCTCAGAGGACAGAAGGTCAGAGCTGTCCGCTTT,3.51,3.95,3.91,0.625,2.1,1.95,-0.0422,0.12
GCAGACAGTTGAAACGCAGGTAACTCAGGGTGGC,-0.639,0.0568,-0.397,-0.408,0.339,0.919,-0.565,-0.832
CAAACTAGGACACCGGAAGGTCAAAGTCCGCATG,4.14,4.12,3.83,0.721,3.58,3.71,2.1,2.92
ATCGAAAGGTCGACGAGGTGAGCATACACCGTTT,2.94,4.4,4.53,1,4.49,3.75,1.18,0.518
CAAACTAGGTCACGAAAGCTCAAAGTCGAATGAC,3.1,4.61,5.69,1.74,3.99,3.28,1.48,0.544
CGTCCAAGGTCAGCAGGTAAGTGAAAGCGACGTG,3.74,5.27,5.92,2.48,3.94,3.46,2,0.856
TCATATAGGTAAAAGGGGAAAGTCGGTGTGGTAA,0.789,0.447,0.236,1.95,1.19,0.512,0.383,0.386
TGAATGAGGTTATAAGATCAGGGAGCGTTGCAAA,-0.251,1.37,0.756,0.685,1.8,1.61,-0.245,0.229
ATCTCTAGGTAGCAAGTTCAGTGAAAGAGAGGAC,1.48,0.743,0.963,0.543,0.352,0.972,0.46,2.36
ATATGTAGGTTAGCTGGTGTCATTCAGACTAGGC,0.884,0.888,0.979,0.243,0.936,2.52,-0.1,0.617
TTACCACGGTGAGCTGAGGTCGTTGATCCAACTC,0.63,0.212,-0.116,-0.00262,0.759,3.24,1.31,1.64
TAGAGTAGGTTAGGGGCATTCAGAATGGCGTCGA,1.72,1.16,0.918,0.0146,1.08,1.36,0.85,1.66
